From PubChem BioAssay (NCATS) come the findings set out here.

Results filed as inconclusive are left out. Entries that show only a call come without a potency. Active and inactive are the calls of the source. Calls come from the whole dose curve; as a rule, active = well fitted inhibition curve with a large enough effect; inconclusive = small, poorly fitted or top-dose-only effect; inactive = no such curve, though single readings can be large or run the other way.

The first experiment in a line: qHTS Assay for Lipid Storage Modulators (AID 1519). Particulars: Drosophila S3 cells, BODIPY lipid droplet/cell ratio, laser cytometry; measured here: lipid channel max response; cells loaded with oleic acid. The procedure, abridged:
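Cells seeded at 5,000 per well were treated with compounds over a concentration series and loaded with oleic acid (400 uM, as added). Lipid droplet fluorescence (488 nm excitation, 500-530 nm channel) was read by laser-scanning cytometry and normalized to 20 uM Triacsin C.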
(In qHTS, concentration-response curves come from the screen itself.)
Take `Cc1noc(C)c1C(=O)N1CCC[C@@]2(CCN(C(=O)NC(C)C)C2)C1`: the max response was 18.4%.
`COCC(=O)N1CCC2(CC1)CN(C(=O)Nc1cccc(C#N)c1)C2`: the max response was determined as 11%.
On to `Cc1noc(C)c1C(=O)N1CCC2(CCN(C(=O)NC(C)C)CC2)CC1`, for which the max response amounted to 11.9%.
Consider `O=C(Nc1ccccc1)N1CC[C@@]2(CCCN(C(=O)c3ccco3)C2)C1`, for which the max response came to 7.34%.
Same read-out and setting: then `CC(=O)N1CCC2(CCCN(c3ccccn3)C2)CC1`, with 28%; and `CC(=O)N1CCC2(CCN(Cc3ccncc3)CC2)CC1`, with 14.4%; and `O=C(Nc1cccc(F)c1)N1CCC2(CCNCC2)CC1`, with 23.2%.
With `COCC(=O)N1CCC2(CC1)CN(C(=O)Nc1cccc(F)c1)C2`, the max response was 29%.
As to `COCC(=O)N1CCC2(CC1)CN(Cc1cc(C(F)(F)F)cc(C(F)(F)F)c1)C2`, the max response was found to be 17.9%.
Turning to `COCC(=O)N1CCC2(CCCN(C(=O)Nc3cccc(F)c3)C2)CC1`, the max response was found to be 14.2%.
With `COCC(=O)N1CCC2(CC1)CN(C(=O)Nc1ccc(OC)cc1)C2`, the max response came out at 29.3%.
Turning to `Cn1cccc1C(=O)N1CCC2(CC1)CN(C(=O)Nc1ccccc1)C2`, the max response stood at 14.5%.
Regarding `COC(=O)N1CCC[C@@]2(CCN(C(=O)Nc3ccccc3)C2)C1`, the max response amounted to 3.51%.
As to `O=C(c1ccncc1)N1CCC2(CC1)CN(c1ncccn1)C2`, the max response was found to be 23.6%.
On to `CC(C)NC(=O)N1CCC2(CC1)CCN(C(=O)c1ccco1)CC2`, for which the max response was 11.7%.
Take `O=C(Nc1ccccc1)N1CC2(CCN(C(=O)c3ccco3)CC2)C1`: the max response was found to be 27.1%.
In the case of `COc1ccccc1CN1CCCC2(CCNCC2)C1`, the max response is 14.4%.
Regarding `COC(=O)N1CCC[C@@]2(CCN(c3ccccn3)C2)C1`, the max response is 11%.
For the compound `Cn1cccc1C(=O)N1CCC2(CCN(C(=O)Nc3cccc(F)c3)CC2)CC1`, the max response was 25.2%.
For the compound `O=C(c1csnn1)N1CCC2(CC1)CN(Cc1cc(C(F)(F)F)cc(C(F)(F)F)c1)C2`, the max response is 5.85%.
Regarding `O=C(Nc1ccccc1)N1CCC2(CC1)CCN(C(=O)c1csnn1)CC2`, the max response was 23.2%.
For `CN1CCC2(CC1)CCN(C(=O)c1cc(C(F)(F)F)cc(C(F)(F)F)c1)CC2`, the max response is -4.06%.
Regarding `CC(=O)N1CCC2(CCN(Cc3nccs3)CC2)CC1`, the max response was 5.77%.
On the same count and under the same terms, then `COc1ccccc1CN1CCC2(CC1)CCN(C(C)=O)CC2`, with 3.76%.
Turning to `CS(=O)(=O)N1CCC2(CCN(C(=O)Nc3cccc(C#N)c3)CC2)CC1`, the max response was -10.5%.
With `COc1ccc(NC(=O)N2CCC3(CC2)CCN(C(=O)c2cnccn2)CC3)cc1`, the max response was 18.9%.
`O=C(c1ccco1)N1CCC2(CC1)CCN(c1ccccc1)CC2`: the max response amounted to 29.9%.
`COc1ccc(NC(=O)N2CC[C@@]3(CCCNC3)C2)cc1`: the max response is -5.51%.
With `Cc1noc(C)c1C(=O)N1CCC[C@@]2(CCN(c3ncccn3)C2)C1`, the max response was found to be 6.75%.
Turning to `COC(=O)N1CCC2(CC1)CN(C(=O)Nc1ccccc1)C2`, the max response was -8.35%.
The same measure, in the same setting: then `COCC(=O)N1CCC2(CC1)CCN(C(=O)Nc1cccc(F)c1)CC2`, with 10.7%.
On to `O=C(Nc1ccccc1)N1CCC2(CC1)CCN(C(=O)c1cnccn1)CC2`, for which the max response stood at 21.7%.
`COC(=O)N1CCC2(CCN(Cc3nccs3)CC2)CC1`: the max response came to 13.2%.
Take `COc1ccc(NC(=O)N2CC3(CCN(C(=O)c4ccco4)CC3)C2)cc1`: the max response stood at 8.8%.
As to `COc1ccc(NC(=O)N2CC3(CCN(C(=O)c4c(C)noc4C)CC3)C2)cc1`, the max response stood at 14.2%.
For the compound `CC(C)NC(=O)N1CC[C@@]2(CCCN(C(=O)c3cccn3C)C2)C1`, the max response is -8.74%.
In the case of `FC(F)(F)c1cc(CN2CC3(CCNCC3)C2)cc(C(F)(F)F)c1`, the max response is -13.5%.
For `O=C(Nc1cccc(F)c1)N1CC2(CCN(S(=O)(=O)c3ccccc3)CC2)C1`, the max response was -11.8%.
`COCC(=O)N1CCC[C@@]2(CCN(c3ncccn3)C2)C1`: the max response turned out to be 20.3%.

A short description of another experiment: Primary qHTS for small molecule stabilizers of the endoplasmic reticulum resident proteome: Secreted ER Calcium Modulated Protein (SERCaMP) assay (AID 1508630). Particulars: SH-SY5Y GLuc-SERCaMP (Gaussia luciferase released on ER calcium loss) secretion, thapsigargin, luminescence; series mostly up to 38.4 µM. The procedure, abridged:
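GLuc-SERCaMP-expressing SH-SY5Y cells, pretreated 16 h with compound, are challenged with thapsigargin to empty ER calcium stores; after 4 h, coelenterazine is added directly to the medium and luminescence is imaged.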
As to `Cc1noc(C)c1C(=O)N1CCC[C@@]2(CCN(C(=O)NC(C)C)C2)C1`, the Potency result is “inactive”.
Same read-out and setting: then `COCC(=O)N1CCC2(CC1)CN(C(=O)Nc1cccc(C#N)c1)C2`, with “inactive”; and `Cc1noc(C)c1C(=O)N1CCC2(CCN(C(=O)NC(C)C)CC2)CC1`, with “inactive”.
Regarding `O=C(Nc1ccccc1)N1CC[C@@]2(CCCN(C(=O)c3ccco3)C2)C1`, the Potency entry was “inactive”.
As to `CC(=O)N1CCC2(CCCN(c3ccccn3)C2)CC1`, the Potency entry was “inactive”.
Take `CC(=O)N1CCC2(CCN(Cc3ccncc3)CC2)CC1`: the Potency result was “inactive”.
Regarding `O=C(Nc1cccc(F)c1)N1CCC2(CCNCC2)CC1`, the Potency entry was “inactive”.
On to `COCC(=O)N1CCC2(CC1)CN(C(=O)Nc1cccc(F)c1)C2`, for which the Potency result was “inactive”.
`COCC(=O)N1CCC2(CC1)CN(Cc1cc(C(F)(F)F)cc(C(F)(F)F)c1)C2`: the Potency result was “inactive”.
Turning to `COCC(=O)N1CCC2(CCCN(C(=O)Nc3cccc(F)c3)C2)CC1`, the Potency entry was “inactive”.
Turning to `COCC(=O)N1CCC2(CC1)CN(C(=O)Nc1ccc(OC)cc1)C2`, the Potency entry was “inactive”.
`Cn1cccc1C(=O)N1CCC2(CC1)CN(C(=O)Nc1ccccc1)C2`: the Potency result was “inactive”.
Regarding `COC(=O)N1CCC[C@@]2(CCN(C(=O)Nc3ccccc3)C2)C1`, the Potency result was “inactive”.
Take `O=C(c1ccncc1)N1CCC2(CC1)CN(c1ncccn1)C2`: the Potency entry was “inactive”.
Same read-out and setting: then `CC(C)NC(=O)N1CCC2(CC1)CCN(C(=O)c1ccco1)CC2`, with “inactive”.
As for `O=C(Nc1ccccc1)N1CC2(CCN(C(=O)c3ccco3)CC2)C1`, the Potency result is “inactive”.
As to `COc1ccccc1CN1CCCC2(CCNCC2)C1`, the Potency result is “inactive”.
On the same count and under the same terms, then `COC(=O)N1CCC[C@@]2(CCN(c3ccccn3)C2)C1`, with “inactive”.
Regarding `Cn1cccc1C(=O)N1CCC2(CCN(C(=O)Nc3cccc(F)c3)CC2)CC1`, the Potency entry is “inactive”.
In the case of `O=C(c1csnn1)N1CCC2(CC1)CN(Cc1cc(C(F)(F)F)cc(C(F)(F)F)c1)C2`, the Potency entry is “inactive”.
Consider `O=C(Nc1ccccc1)N1CCC2(CC1)CCN(C(=O)c1csnn1)CC2`, for which the Potency result was “inactive”.
Still for that read-out and setting: then `CN1CCC2(CC1)CCN(C(=O)c1cc(C(F)(F)F)cc(C(F)(F)F)c1)CC2`, with “inactive”.
As for `CC(=O)N1CCC2(CCN(Cc3nccs3)CC2)CC1`, the Potency entry was “inactive”.
Regarding `COc1ccccc1CN1CCC2(CC1)CCN(C(C)=O)CC2`, the Potency result was “inactive”.
For the compound `CS(=O)(=O)N1CCC2(CCN(C(=O)Nc3cccc(C#N)c3)CC2)CC1`, the Potency result is “inactive”.
Still for that read-out and setting: then `COc1ccc(NC(=O)N2CCC3(CC2)CCN(C(=O)c2cnccn2)CC3)cc1`, with “inactive”; and `O=C(c1ccco1)N1CCC2(CC1)CCN(c1ccccc1)CC2`, with “inactive”.
For the compound `COc1ccc(NC(=O)N2CC[C@@]3(CCCNC3)C2)cc1`, the Potency entry is “inactive”.
Turning to `Cc1noc(C)c1C(=O)N1CCC[C@@]2(CCN(c3ncccn3)C2)C1`, the Potency entry was “inactive”.
Consider `COC(=O)N1CCC2(CC1)CN(C(=O)Nc1ccccc1)C2`, for which the Potency result was “inactive”.
The same measure, in the same setting: then `COCC(=O)N1CCC2(CC1)CCN(C(=O)Nc1cccc(F)c1)CC2`, with “inactive”; and `O=C(Nc1ccccc1)N1CCC2(CC1)CCN(C(=O)c1cnccn1)CC2`, with “inactive”; and `COC(=O)N1CCC2(CCN(Cc3nccs3)CC2)CC1`, with “inactive”.
As for `COc1ccc(NC(=O)N2CC3(CCN(C(=O)c4ccco4)CC3)C2)cc1`, the Potency entry was “inactive”.
For the compound `COc1ccc(NC(=O)N2CC3(CCN(C(=O)c4c(C)noc4C)CC3)C2)cc1`, the Potency result was “inactive”.
On the same count and under the same terms, then `CC(C)NC(=O)N1CC[C@@]2(CCCN(C(=O)c3cccn3C)C2)C1`, with “inactive”; and `FC(F)(F)c1cc(CN2CC3(CCNCC3)C2)cc(C(F)(F)F)c1`, with “inactive”; and `O=C(Nc1cccc(F)c1)N1CC2(CCN(S(=O)(=O)c3ccccc3)CC2)C1`, with “inactive”.
On the same count and under the same terms, then `COCC(=O)N1CCC[C@@]2(CCN(c3ncccn3)C2)C1`, with “inactive”.
